# GLP-1R agonist – activates the human GLP-1 receptor; P43220; HEK293 GLP-1R CRE-luciferase, luminescence, 4-6 h; cells express a hypersensitive GLP-1R form; Potency, µM (titrated, usually from 45.6 µM), most hits filed as activators; actives 0.007% (n = 380,000)
# PTHR1 agonist – PTHR1 (human) receptor agonism; actives 0.075% (n = 410,000); AID 743266; Q03431; HEK293 GP2 PTHR1 cells, GloSensor cAMP luminescence, 1 h; Potency, µM (titrated, usually from 115 µM), hits mostly activators; also: nearly all actives have a fitted effect of over 55% in size
#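 HEK-293-derived GP2 cells expressing PTHR1 and a GloSensor cAMP reporter, 3,000/well, plated overnight, given luciferin plus IBMX (each 0.5 mM as added) for 1 h at 37 °C, then compound for 1 h at 37 °C. Luminescence was read after 15 min at room temperature.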
# GLP1R cytotox – cytotoxicity counter-screen for GLP-1 receptor inverse agonists; HEK293 cAMP-luciferase reporter cells, luminescence, 24 h; Potency, µM (top dose mostly 38.3 µM), hits mostly inhibitors; actives 0.13% (n = 410,000); AID 624418;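 also: loss of luciferase light is scored as toxicity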
#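 1536-well qHTS counterscreen of the MLSMR; 200 cells/uL, 12 h pre-incubation, 23 nL cpd, 24 h at 37 deg C 5% CO2, luciferase detection reagent, 12 min RT, luminescence. Inhibition = undesired.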
# GLP-1R inv ag – GLP-1 receptor (human) inverse agonism; actives 1.6% (n = 410,000); HEK293 GLP-1R CRE-luciferase, luminescence, 24 h; GLP-1R form is constitutively active; Potency, µM (top dose mostly 38.3 µM), most hits filed as inhibitors; P43220; also: nearly all actives have a fitted effect of over 55% in size
#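 Assay principle: reduced luminescence from a cAMP-responsive reporter in HEK293 cells co-expressing a constitutively active GLP-1R. Conditions: 24 hr compound incubation, 37 deg C, 5% CO2.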
# Hits are given with their value; – = inactive; ? = inconclusive; · = no result shown. Sampled rows, rich in hits. Any-hit rate of the full collection: about 1.7%. Calls follow the shape of the dose curve; as a rule, active = well fitted curve in the direction sought with a large enough effect; inconclusive = small, poorly fitted or top-dose-only effect, or another doubt; inactive = no such curve, though single readings can be large; an effect the other way counts as inactive or inconclusive.
SMILES,GLP-1R agonist,PTHR1 agonist,GLP1R cytotox,GLP-1R inv ag
CCc1ccc(NC(=S)NC2CC3CCCC(C2)N3Cc2ccccc2)cc1 (stereo not given),–,–,?,?
CCOc1ccc(C(=O)OC2CCN(C)CC2)cc1,–,–,–,3.98µM
CCOC(=O)c1ccc(NC(=O)c2c(NCc3sccc3C)sc3c2CCC(C)C3)cc1 (stereo not given),·,–,–,–
Cc1c(CC(=O)NCCc2ccccc2F)c(=O)oc2c(C)c3occ(C(C)(C)C)c3cc12,·,–,–,–
CCOc1ccc(NCc2nnc(SCc3ccc(Cl)cc3)n2-c2ccccc2)cc1,–,–,–,10µM
Cc1cccc2nc3ccccc3cc12,–,–,–,–
Cc1c(C(=O)N(Cc2ccc(N(C)C)cc2)CC2CCCO2)oc2ccc(Cl)cc12 (stereo not given),·,–,–,–
CC(=O)Nc1ccc(NC(=O)CC(C)n2ccc(C)n2)cc1 (stereo not given),·,–,–,–
O=C1OC(c2ccccc2)(c2ccccc2)c2ccccc21,–,–,–,7.94µM
CCCCN1CC(c2nc3ccccc3n2CCCCOc2ccc(C)c(C)c2)CC1=O (stereo not given),·,–,–,?
Cc1ccc(O)c(-c2cc(C(=O)Nc3ccc(S(=O)(=O)N4CC(C)OC(C)C4)cc3)[nH]n2)c1 (stereo not given),–,–,?,–
COc1cccc(NC(=O)Nc2ccncc2)c1,–,–,–,–
Cn1cnnc1Sc1ccc(C(=O)OCC(=O)NC2CC2)cc1[N+](=O)[O-],–,–,–,–
COc1ccc(NC(=O)NC(C)c2c(-n3cccc3)sc3c2CCN(C)C3)c(OC)c1 (stereo not given),·,–,–,–
Cc1onc(-c2c(F)cccc2Cl)c1C(=O)OCC(=O)c1c[nH]c2ccccc12,–,–,–,8.91µM
CCOC(=O)N1CCN(CC(=O)Nc2sc(CC)cc2C(=O)c2ccc(OC)cc2)CC1,–,–,–,5.6µM
O=C(NC1CCCc2c1cnn2-c1ccccc1F)c1ccccc1N1CCOCC1 (stereo not given),–,–,–,7.9µM
CN(C)Cc1cc(C(C)(C)C)c(O)c(C(C)(C)C)c1,–,–,–,–
COc1ccc(OC)c(NC(=S)N(CCc2c(C)[nH]c3ccc(C)cc23)Cc2cccs2)c1,–,–,–,11µM
Fc1ccc(NCc2ccccc2-c2nnc(-c3ccccc3Cl)o2)cc1,·,–,–,–
COc1ccc(OCC(=O)Nc2ccccc2N2CCN(C)CC2)cc1,–,–,–,?
COc1cccc2cc(-c3nc4sc(C(=O)Nc5ccc(F)cc5F)c(C)c4c(=O)[nH]3)c(=O)oc12,·,?,–,–
CC(NCC(O)COCCC12CC3CC(CC(C3)C1)C2)c1ccccc1 (stereo not given),–,–,?,11µM
COc1ccc(C(=O)Nc2ccc(C)cn2)c(OC)c1,–,–,–,2µM
CCOc1cccc(C2c3[nH]c4ccccc4c3CCN2C(=O)c2ccccc2F)c1 (stereo not given),·,–,–,5.6µM
SMILES,GLP-1R agonist,PTHR1 agonist,GLP1R cytotox,GLP-1R inv ag
CN1CCC(N(C)S(=O)(=O)c2ccc(NC(=O)COc3cccc(Cl)c3)cc2)CC1,–,–,–,2.82µM
Cc1ccc(S(=O)(=O)N2CCc3cc(C(=O)Nc4c(F)cccc4F)ccc32)cc1,·,–,–,–
COc1cccc(C(=O)OC2CCN(C)CC2)c1,–,–,–,?
Cc1ccc(Cn2c(/C=C/c3ccco3)nc3ccccc32)cc1,–,–,–,11µM
O=C(Nc1ccc(S(=O)(=O)N2CCOCC2)cc1)c1cc(-c2cc(Cl)ccc2O)n[nH]1,–,–,?,3.5µM
CC(=O)c1cccc(NC(=O)CC(c2ccc(C)cc2)N2Cc3ccccc3C2=O)c1 (stereo not given),–,–,–,–
C/C(=N\NC(=S)NCc1ccccc1)c1cccc(Br)c1,–,–,?,8.9µM
Cc1oc2c(c1C(=O)c1ccccc1)C(=O)C(=O)c1ccccc1-2,–,–,?,4.47µM
COc1ccccc1N(C(=O)CCl)c1cn(C(C)=O)c2ccccc12,–,–,?,3.16µM
Cc1ccc(SCc2nc(-c3ccc(C(=O)Nc4cc(C)ccc4C)cc3)oc2C)cc1,·,–,–,–

# Compound activity (PubChem)
